From PubChem BioAssay (NCI) come the findings set out here.

Each structure is given as a SMILES string. This is part of a sample that, as a whole, favours compounds with a hit. Of some 83,000 tested, about 20% had one in any assay.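 Note: values are percent growth. 100 is the growth of untreated cells, values between 100 and 0 indicate rising inhibition; between -100 and 0 indicates cell death.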 A number with no mark means an inactive call. Activity calls are given as the source filed them. The calls were made as follows: active = growth percent below 10; inactive = the rest.

Common to all, as to assay: NCI-60 one-dose screen, 48 h (100 = growth as untreated, 0 = no growth, -100 = all killed)
The test system of one experiment is NCI-H322M lung. The following applies: 10 µM unless noted.
The subject of another experiment is COLO 205 colon. The following applies: 10 µM.
A further experiment concerns K-562 leukemia. The following applies: 10 µM unless noted.
The subject of the next experiment is HT29 colon. The following applies: 10 µM unless noted.
The next experiment relates to U251 CNS. The following applies: 10 µM unless noted.
The next experiment deals with PC-3 prostate. The following applies: 10 µM unless noted.
The test system of the next experiment is SK-MEL-5 melanoma. The conditions noted are these: 10 µM unless noted.
Another experiment concerns CAKI-1 renal. The conditions noted are these: 10 µM unless noted.
The subject of the next experiment is SR leukemia. The conditions noted are these: 10 µM.
The subject of the next experiment is RPMI-8226 leukemia. The following applies: 10 µM unless noted.
In another experiment the test system is OVCAR-5 ovarian. The following applies: 10 µM unless noted.
The next experiment has as its system IGROV1 ovarian. The conditions noted are these: 10 µM.
A further experiment relates to OVCAR-3 ovarian. The conditions noted are these: 10 µM unless noted.
A further experiment deals with HOP-92 NSCLC. The following applies: 10 µM unless noted.
In a further experiment the test system is NCI-H522 lung. The conditions noted are these: 10 µM unless noted.
Another experiment concerns CCRF-CEM leukemia. The conditions noted are these: 10 µM unless noted.
The subject of the next experiment is HS 578T breast. The conditions noted are these: 10 µM unless noted.
A further experiment deals with EKVX NSCLC. The conditions noted are these: 10 µM unless noted.

In the case of `C=CCN1C(=O)C(CC)(CCC(C)C)C(=O)NC1=S` (stereo not given), the growth was 106% with NCI-H322M lung; 108% with COLO 205 colon; 99.8% in the experiment on K-562 leukemia; 103% in the experiment with HT29 colon; 97.3% with U251 CNS; 91.7% in the experiment on PC-3 prostate. The growth is 105% in the experiment with SK-MEL-5 melanoma; 97.7% in the experiment on CAKI-1 renal; 103% in the experiment with SR leukemia; 95.1% in the experiment on RPMI-8226 leukemia; 112% with OVCAR-5 ovarian; 108% in the experiment on IGROV1 ovarian. In addition, the growth with OVCAR-3 ovarian is 113%.
In the case of `NC(=O)OCC(CO)(c1ccccc1)c1ccccc1`, the growth in the experiment on HOP-92 NSCLC was 92.9%; with NCI-H522 lung it was 98.8%; with K-562 leukemia, 108%; with HT29 colon, 97.9%; in the experiment on SK-MEL-5 melanoma, 96.4%; in the experiment with CAKI-1 renal, 91.8%. The growth with CCRF-CEM leukemia was 94.4%; with SR leukemia it was 96.5%; in the experiment on RPMI-8226 leukemia, 98.4%; in the experiment on IGROV1 ovarian it was 103%; with OVCAR-3 ovarian, 100%; with HS 578T breast, 110%.
`CC1(C)N=C(N)N=C(N)N1c1ccc(CCCCc2ccc(S(=O)(=O)F)cc2)c(Cl)c1`: the growth with COLO 205 colon was 33.2%; with K-562 leukemia, 13.1%; in the experiment with HT29 colon, 8.74% (active); in the experiment on U251 CNS it was 9.69% (active); with SK-MEL-5 melanoma, 16.6%; in the experiment on CAKI-1 renal it was 17%. Moreover, the growth in the experiment with CCRF-CEM leukemia was 11.5%; in the experiment on SR leukemia, 33.4%; with RPMI-8226 leukemia, 9.22% (active); in the experiment on OVCAR-5 ovarian, 40.3%; in the experiment with OVCAR-3 ovarian it was 35.3%.
On to `CN1CC2CCC(C1)C2=O`, for which the growth in the experiment with NCI-H322M lung is 88.4%; in the experiment on COLO 205 colon it was 106%; in the experiment on K-562 leukemia it was 93.1%; with HT29 colon, 100%; in the experiment with U251 CNS, 101%; in the experiment with PC-3 prostate, 92.9%. Besides, the growth is 101% in the experiment on SK-MEL-5 melanoma; 91.7% in the experiment on CAKI-1 renal; 94.4% in the experiment with CCRF-CEM leukemia; 82.7% in the experiment on SR leukemia; 98.9% with RPMI-8226 leukemia; 103% in the experiment on OVCAR-5 ovarian. The values for the growth in the experiment on IGROV1 ovarian, in the experiment on OVCAR-3 ovarian and with HS 578T breast were 93.8%, 106% and 108%, respectively.
In the case of `ClCCN(CCCl)c1ccc(/C=C\c2ccnc3ccccc23)cc1`, the growth with HOP-92 NSCLC was 46.6%; in the experiment with COLO 205 colon, 88.8%; in the experiment with K-562 leukemia, 60.9%; in the experiment on U251 CNS, 76.4%; in the experiment on PC-3 prostate, 55.5%; in the experiment with EKVX NSCLC it was 81%. Besides, the growth in the experiment on SR leukemia is 48.2%; in the experiment on OVCAR-5 ovarian, 119%; in the experiment with IGROV1 ovarian, 81.6%; in the experiment with OVCAR-3 ovarian it was 84%; in the experiment with HS 578T breast it was 89.9%.
With `COc1cc(C2CC(=O)Nc3nc(N)[se]c32)cc(OC)c1OC` (stereo not given), the growth in the experiment with NCI-H522 lung was 107%; in the experiment with COLO 205 colon it was 107%; in the experiment on K-562 leukemia it was 83.9%; with HT29 colon it was 89.5%; in the experiment with U251 CNS, 29.8%; with PC-3 prostate, 71.2%. Moreover, the growth in the experiment with EKVX NSCLC was 90%; in the experiment on CAKI-1 renal, 113%; in the experiment on CCRF-CEM leukemia, 96%; with SR leukemia, 65.8%; with RPMI-8226 leukemia it was 101%; in the experiment on OVCAR-5 ovarian, 93.4%. Further, the values for the growth with IGROV1 ovarian, in the experiment with OVCAR-3 ovarian and in the experiment on HS 578T breast were 62%, 101% and 81.9%, respectively.
Regarding `Oc1ccccc1OB(Oc1ccccc1O)N(CCCl)CCCl`, the growth with HOP-92 NSCLC is 74.5%; in the experiment on NCI-H522 lung it was -6.22% (active); in the experiment with COLO 205 colon it was 98.4%; in the experiment on K-562 leukemia it was 96.2%; in the experiment on PC-3 prostate it was 82.8%; with CAKI-1 renal, 80.4%. Also, the growth is 18.4% in the experiment on CCRF-CEM leukemia; 36.5% in the experiment on SR leukemia; 39.2% with RPMI-8226 leukemia; 102% in the experiment on OVCAR-5 ovarian; 52.4% in the experiment with IGROV1 ovarian; 73.8% in the experiment with OVCAR-3 ovarian.
With `CC(C)CCC[C@@H](C)[C@H]1CC[C@H]2[C@@H]3CC=C4C[C@@H](OC(=O)Cc5ccc(N(CCCl)CCCl)cc5)CC[C@]4(C)[C@H]3CC[C@]12C`, the growth with NCI-H322M lung was 214%; with NCI-H522 lung, 124%; in the experiment with COLO 205 colon, 117%; in the experiment with K-562 leukemia, 90.4%; with HT29 colon, 107%; in the experiment with U251 CNS it was 109%. The growth in the experiment with PC-3 prostate is 99.5%; in the experiment on SK-MEL-5 melanoma, 95.8%; in the experiment with EKVX NSCLC, 106%; with CAKI-1 renal, 97%; in the experiment with CCRF-CEM leukemia, 120%; in the experiment with SR leukemia, 101%. The growth was 108% in the experiment on RPMI-8226 leukemia, 98.2% in the experiment with OVCAR-5 ovarian, 112% in the experiment on OVCAR-3 ovarian and 117% in the experiment with HS 578T breast.
With `CSc1ccccc1NP1(=O)OCC(C)([N+](=O)[O-])CO1` (stereo not given), the growth with NCI-H322M lung is 126%; in the experiment on NCI-H522 lung, 103%; in the experiment on COLO 205 colon, 116%; in the experiment with K-562 leukemia, 75.4%; with HT29 colon, 105%; in the experiment with U251 CNS, 95.8%. For the same compound, the growth was 98% with PC-3 prostate; 97.8% with EKVX NSCLC; 99.3% in the experiment on CAKI-1 renal; 80.8% in the experiment with CCRF-CEM leukemia; 91.3% in the experiment with SR leukemia; 111% in the experiment on RPMI-8226 leukemia. The growth in the experiment on OVCAR-5 ovarian is 93.7%; in the experiment on IGROV1 ovarian, 119%; in the experiment on OVCAR-3 ovarian, 107%; with HS 578T breast it was 103%.
For the compound `CNC(=O)O/N=C(/C)c1ccc(Cl)cc1`, the growth in the experiment on HOP-92 NSCLC is 86.4%; with K-562 leukemia, 92.9%; in the experiment with HT29 colon, 99.1%; in the experiment on SK-MEL-5 melanoma, 101%; in the experiment with CAKI-1 renal it was 98.2%; with CCRF-CEM leukemia, 96.3%. In addition, the growth with SR leukemia was 90%; in the experiment on RPMI-8226 leukemia, 96.3%; with IGROV1 ovarian, 101%; in the experiment on OVCAR-3 ovarian, 114%; in the experiment with HS 578T breast, 137%.
Consider `C[C@]12CC[C@H]3[C@@H](C[C@@H]4N=C(c5ccc(O)cc5)S[C@@]45C[C@H](O)CC[C@]35C)[C@@H]1CC[C@@H]2O`, for which the growth was 92.8% in the experiment on NCI-H322M lung; 77.7% in the experiment on COLO 205 colon; 13.9% in the experiment with K-562 leukemia; 19.9% with HT29 colon; 20.1% in the experiment with U251 CNS; 72% in the experiment with SK-MEL-5 melanoma. Also, the growth in the experiment on EKVX NSCLC is 63.6%; in the experiment on CAKI-1 renal, 61.3%; with CCRF-CEM leukemia, 13.1%; in the experiment on SR leukemia, 5.95% (active); with RPMI-8226 leukemia, -36.9% (active); with IGROV1 ovarian, 80.7%. Besides, the growth in the experiment with HS 578T breast was 4.16% (active).
